Results filed as inconclusive are left out. Entries that show only a call come without a potency. Values without a mark were called inactive. Activity calls are given as the source filed them. The call rests on the fitted dose curve; in most records, active means well fitted curve in the direction sought with a large enough effect; inconclusive means small, poorly fitted or top-dose-only effect, or another doubt; inactive means no such curve, though single readings can be large; an effect the other way counts as inactive or inconclusive. Square brackets hold non-standard residues; d marks the D form. Peptide text beside a SMILES is read from it. ξ: configuration not given here. ξLac(3-iPr) = CC(C)CC(O)C(=O)O; NMeV = CN[CH](C(=O)O)C(C)C; NMeA = CN[CH](C)C(=O)O; βAla = NCCC(=O)O
How the values were obtained:
[1] = target: Cellular tumor antigen p53 (Homo sapiens) (UniProt P04637); assay: Primary qHTS for small molecule compounds that upregulate eGFP-tagged delta133p53alpha (in N-terminal) cells. (AID 2060322); conditions: NCI-H358 eGFP-delta133p53alpha fluorescence, 24 h; activation: stronger effect = higher value; further: nearly all actives have a fitted effect of over 75% in size; further: potency means the concentration at half of the fitted maximal effect; on activation: series mostly up to about 56 µM
Chain of Cellular tumor antigen p53 (Homo sapiens) (P04637 whole entry, looked up): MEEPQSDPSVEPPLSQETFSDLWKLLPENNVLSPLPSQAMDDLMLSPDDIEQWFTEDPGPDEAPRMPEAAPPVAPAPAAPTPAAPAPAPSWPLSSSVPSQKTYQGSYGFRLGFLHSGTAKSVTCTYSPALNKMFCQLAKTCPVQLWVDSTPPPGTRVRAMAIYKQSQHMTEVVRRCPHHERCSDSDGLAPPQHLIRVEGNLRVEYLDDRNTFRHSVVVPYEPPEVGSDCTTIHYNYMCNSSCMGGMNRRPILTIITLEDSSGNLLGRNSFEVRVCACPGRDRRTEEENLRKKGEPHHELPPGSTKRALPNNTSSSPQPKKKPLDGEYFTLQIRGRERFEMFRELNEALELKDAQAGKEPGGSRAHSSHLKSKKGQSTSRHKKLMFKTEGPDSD
Method in brief: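 NCI-H358 cells pre-induced 24 h with 10 ng/ml doxycycline to express N-terminal eGFP-delta133p53alpha, then dosed 24 h at 37C without doxycycline; fixed, Hoechst-stained, GFP intensity by laser scanning cytometry, normalized to DMSO (0%) and 57.5 uM 5-azacytidine (100%).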

[2] = target: Aldehyde dehydrogenase, mitochondrial (Homo sapiens) (UniProt P05091); assay: qHTS for Inhibitors of the Aldehyde Dehydrogenase Family (ALDH2) Primary screen (AID 2061308); further: nearly all actives have a fitted effect of over 55% in size
[3] = target: Retinaldehyde dehydrogenase 3 (Homo sapiens) (UniProt P47895); assay: qHTS for Inhibitors of the Aldehyde Dehydrogenase Family (ALDH1A3) Primary screen (AID 2061315)

| Structure (SMILES) | activation [1] | Potency [2] | Potency [3] | Potency [1] |
| --- | --- | --- | --- | --- |
| C=C(CO)C(=O)O[C@H]1C/C(C)=C/CC/C(CO)=C/[C@H]2OC(=O)C(=C)[C@H]12 | -16.8% | inactive | inactive | – |
| N#CC(O[C@@H]1O[C@H](CO)[C@@H](O)[C@H](O)[C@H]1O)c1ccccc1 (some centres not stated) | 13% | inactive | inactive | – |
| C[C@]12CC[C@@H](O)C[C@H]1CC[C@@H]1[C@@H]2CC[C@]2(C)C(=O)CC[C@@H]12 | 3.67% | inactive | inactive | – |
| C=C1CC[C@H]2[C@@H](/C=C(\C)C(=O)[C@@]3(OC(C)=O)C[C@H](C)[C@H](OC(=O)c4ccccc4)[C@@H]3[C@H]1OC(C)=O)C2(C)C | -11.5% | inactive | inactive | – |
| CC1=CC2/C=C(\C)CCC(O)C(O)C(O)CC(=O)C23C(=O)NC(CC(C)C)C3C1C (configuration not stated) | -32.8% | inactive | inactive | – |
| CC(=O)O[C@H]1CC[C@H]2[C@@H]3CC[C@H]4CC(=O)C=C(C)[C@]4(C)[C@H]3CC[C@]12C | -6.33% | inactive | inactive | – |
| CCOP(=O)(OCC)Oc1ccc2c(C)cc(=O)oc2c1 | 6.33% | inactive | inactive | – |
| CN1C(=O)N(c2ccc(C#N)c(C(F)(F)F)c2)C(=O)[C@]1(CO)c1ccccc1 | 17% | inactive | inactive | – |
| C=CC(C)(C)c1[nH]c2cccc3c2c1C[C@@H]1[C@@H]3[C@@H](OC(C)=O)[C@H](C)CN1C | 1.53% | inactive | inactive | – |
| CCN1CC2(COC)C3[C@@H](OC)C4C1C3(C1C[C@]3(O)[C@H](OC(=O)c5ccccc5)C1[C@]4(OC(C)=O)[C@@H](O)[C@@H]3OC)[C@H](OC)C[C@H]2O (some centres not stated) | 8.33% | inactive | inactive | – |
| CC(CCc1ccc(O)cc1)O[C@@H]1O[C@H](CO[C@H]2OC[C@](O)(CO)[C@H]2O)[C@@H](O)[C@H](O)[C@H]1O (some centres not stated) | 2.29% | inactive | inactive | – |
| CCOC(=O)c1ncn2c1CN(C)C(=O)c1c(I)cccc1-2 | 7.67% | inactive | inactive | – |
| C[C@]12CC[C@H](O)CC1=CC[C@@H]1C2CC[C@]2(C)[C@@H](C3=CC(=O)OC3)CC[C@]12O (some centres not stated) | 2.29% | inactive | inactive | – |
| CCCCCCC1C(=O)O[C@H](C)[C@H](NC(=O)c2cccc(NC=O)c2O)C(=O)O[C@@H](C)[C@@H]1OC(=O)CC(C)C (some centres not stated) | -5.67% | inactive | inactive | – |
| CCCCCn1cc(C(=O)C2C(C)(C)C2(C)C)c2ccccc21 | -0.955% | inactive | inactive | – |
| COc1cc(O)c2c(c1)/C=C/C[C@@H](O)[C@@H](O)C(=O)CCC[C@H](C)OC2=O | -12.2% | inactive | inactive | – |
| CC[C@@H]1/C=C/C=C/C[C@H](C)C(O)[C@](C)(O)C(=O)[C@H](C)C(O)[C@H](C)C(=O)[C@H](C)[C@@H](O)[C@H](C)/C=C/C(=O)O[C@H]2[C@@H](C)[C@@H](CC1)O[C@]1(O[C@H](C[C@H](C)O)[C@H](C)CC1=O)[C@@H]2C (some centres not stated) | -12.2% | inactive | inactive | – |
| Cc1sc2c(c1C)C(c1ccc(Cl)cc1)=NC(CC(=O)OC(C)(C)C)c1nnc(C)n1-2 (configuration not stated) | 7.64% | inactive | inactive | – |
| CC12CCC3C(C1)c1c(cc(O)c(C(=O)c4ccccc4)c1OC3(C)C)O2 (configuration not stated) | -17.6% | inactive | inactive | – |
| CCOC(=O)NC(C)(C)Cc1ccc(Cl)cc1 | -6.33% | inactive | inactive | – |
| CC1=CC2/C=C(\C)CCCC(O)/C=C/C(=O)OC23C(=O)NC(CC(C)C)C3C1C (configuration not stated) | 1.79% | inactive | inactive | – |
| C[C@]12CC[C@H]3[C@@H](CCC4=C/C(=N/OCC(=O)O)CC[C@@]43C)[C@@H]1CC[C@@H]2O | 13.7% | inactive | inactive | – |
| CC(=O)O[C@@H]1[C@@H](O)[C@H]2O[C@@H]3C=C(C)[C@@H](O)C[C@]3(CO)[C@]1(C)[C@]21CO1 | – | inactive | inactive | 1480 nM (active) |
| CC(=O)OC[C@]12C[C@H](O)C(C)=C[C@H]1O[C@@H]1[C@H](O)[C@@H](O)[C@@]2(C)[C@]12CO2 | – | inactive | inactive | 6590 nM (active) |
| CN1C(=O)c2ccccc2NC(=O)[C@]12O[C@@H]2c1ccccc1 | -0.763% | inactive | inactive | – |
| CCC(C)(OC(C)=O)C(=O)O[C@H]1[C@H](OC(C)=O)C[C@@H]2[C@@](C)([C@@H]3C[C@H]4C=CO[C@H]4O3)[C@H](C)C[C@H](OC(C)=O)[C@@]2(COC(C)=O)[C@@]12CO2 (some centres not stated) | -3.82% | inactive | inactive | – |
| CC1=C[C@H]2O[C@@H]3C[C@H]4OC(=O)/C=C/C=C/C(=O)OCC/C(C)=C/C(=O)OC[C@@]2(CC1)[C@]4(C)[C@]31CO1 | – | inactive | inactive | 16.5 nM (active) |
| CCC1CC2CN3CCc4c([nH]c5ccccc45)C(C(=O)OC)(C2)C13 (configuration not stated) | 3.05% | inactive | inactive | – |
| CCC(C)C1NC(=O)C2CCCN2C(=O)C(CC(C)C)OC(=O)CCNC(=O)C(C)N(C)C(=O)C(C(C)C)N(C)C1=O (configuration not stated) (cyclo([ξLac(3-iPr)]PI[NMeV][NMeA][βAla]); configuration not given here) | -7.14% | inactive | inactive | – |

— PubChem BioAssay (NCATS)
